Assay results reported in article PMC7862700, “An all-to-all approach to the identification of sequence-specific readers for epigenetic DNA modifications on cytosine”.

Columns and labels:
Test in all cases: DAPPL (digital affinity profiling via proximity ligation, sequencing); 10 mM Tris-HCl pH 7.5, 50 mM NaCl, 1 mM DTT, 4% glycerol, room temperature, 30 min; GST-TFs on glutathione beads, 16-mer random dsDNA library, 0.1% formaldehyde crosslink after washing; high values mean tight binding
Conditions in all cases: protein: recombinant; tags: N-terminal GST; dsDNA, one strand shown
FLI1 = target: T1, FLI1 (Homo sapiens, UniProt Q01543 1-452)
T1 sequence: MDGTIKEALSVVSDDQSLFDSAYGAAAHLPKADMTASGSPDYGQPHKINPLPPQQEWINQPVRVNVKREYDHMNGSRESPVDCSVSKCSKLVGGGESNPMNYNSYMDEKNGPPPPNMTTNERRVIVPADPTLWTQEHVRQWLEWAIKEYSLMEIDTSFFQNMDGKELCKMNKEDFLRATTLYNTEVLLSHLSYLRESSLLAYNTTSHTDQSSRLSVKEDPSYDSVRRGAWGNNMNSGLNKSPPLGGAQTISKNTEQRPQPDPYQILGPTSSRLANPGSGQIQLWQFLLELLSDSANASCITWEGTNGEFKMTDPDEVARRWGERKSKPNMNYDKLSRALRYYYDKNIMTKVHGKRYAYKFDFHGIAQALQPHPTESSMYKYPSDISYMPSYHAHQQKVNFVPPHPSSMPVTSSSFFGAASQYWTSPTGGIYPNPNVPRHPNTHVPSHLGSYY
In short: (§1)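 Each value of binding signal is a hexamer's read frequency for a factor divided by the same hexamer's frequency in the tag-only sample. Barcoded, bead-captured GST fusions of human transcription factors made in yeast were pooled with that sample and incubated with 200 nmole of a random double-stranded 16-mer DNA library in Tris/NaCl/DTT/glycerol buffer at room temperature for 30 min. Washing, 0.1% formaldehyde crosslinking, proximity ligation, PCR and Illumina NextSeq500 sequencing followed.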

ELK1 = target: T2, ELK1 (Homo sapiens, UniProt P19419 1-428)
T2 sequence: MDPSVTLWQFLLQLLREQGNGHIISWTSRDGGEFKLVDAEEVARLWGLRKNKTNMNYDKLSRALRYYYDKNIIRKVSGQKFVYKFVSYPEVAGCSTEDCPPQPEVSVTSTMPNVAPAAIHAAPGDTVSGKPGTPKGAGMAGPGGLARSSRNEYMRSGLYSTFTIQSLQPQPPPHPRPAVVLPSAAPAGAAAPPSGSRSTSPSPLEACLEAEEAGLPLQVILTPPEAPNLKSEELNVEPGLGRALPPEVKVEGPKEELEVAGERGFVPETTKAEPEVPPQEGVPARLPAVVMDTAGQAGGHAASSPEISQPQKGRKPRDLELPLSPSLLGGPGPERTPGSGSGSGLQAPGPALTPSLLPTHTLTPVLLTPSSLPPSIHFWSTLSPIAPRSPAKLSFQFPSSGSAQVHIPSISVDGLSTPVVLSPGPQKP
In short: as §1

GABPA = target: T3, GABPA (Homo sapiens, UniProt Q06546 1-454)
T3 sequence: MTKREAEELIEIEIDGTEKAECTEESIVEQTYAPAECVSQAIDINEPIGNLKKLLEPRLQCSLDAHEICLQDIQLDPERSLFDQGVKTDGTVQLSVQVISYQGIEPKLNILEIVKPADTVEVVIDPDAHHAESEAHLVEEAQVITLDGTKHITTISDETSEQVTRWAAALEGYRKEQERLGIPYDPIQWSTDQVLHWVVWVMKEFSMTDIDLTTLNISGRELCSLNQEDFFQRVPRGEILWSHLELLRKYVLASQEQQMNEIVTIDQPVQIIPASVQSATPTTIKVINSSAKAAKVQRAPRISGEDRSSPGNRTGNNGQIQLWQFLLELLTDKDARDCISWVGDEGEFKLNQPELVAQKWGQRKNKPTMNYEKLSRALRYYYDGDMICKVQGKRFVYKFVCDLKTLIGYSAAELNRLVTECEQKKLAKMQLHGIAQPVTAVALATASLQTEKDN
In short: as §1

ERG = target: T4, ERG (Homo sapiens, UniProt P11308 1-479)
T4 sequence: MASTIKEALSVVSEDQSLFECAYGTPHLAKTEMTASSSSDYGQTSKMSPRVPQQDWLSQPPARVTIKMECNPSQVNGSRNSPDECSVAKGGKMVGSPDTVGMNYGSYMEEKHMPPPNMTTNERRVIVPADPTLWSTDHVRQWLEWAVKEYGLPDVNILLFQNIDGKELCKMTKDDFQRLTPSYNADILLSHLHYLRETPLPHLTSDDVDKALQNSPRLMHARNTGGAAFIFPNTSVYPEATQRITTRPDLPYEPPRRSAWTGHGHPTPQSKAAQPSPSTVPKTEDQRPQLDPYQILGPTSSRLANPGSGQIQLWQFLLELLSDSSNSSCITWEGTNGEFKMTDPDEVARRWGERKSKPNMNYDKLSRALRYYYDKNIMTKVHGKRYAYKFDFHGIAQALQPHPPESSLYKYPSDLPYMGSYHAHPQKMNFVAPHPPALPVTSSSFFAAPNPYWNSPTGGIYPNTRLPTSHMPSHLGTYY
In short: as §1

ELF1 = ELF1 (Homo sapiens, UniProt P32519 1-619)
ELF1, sequence (P32519 whole entry): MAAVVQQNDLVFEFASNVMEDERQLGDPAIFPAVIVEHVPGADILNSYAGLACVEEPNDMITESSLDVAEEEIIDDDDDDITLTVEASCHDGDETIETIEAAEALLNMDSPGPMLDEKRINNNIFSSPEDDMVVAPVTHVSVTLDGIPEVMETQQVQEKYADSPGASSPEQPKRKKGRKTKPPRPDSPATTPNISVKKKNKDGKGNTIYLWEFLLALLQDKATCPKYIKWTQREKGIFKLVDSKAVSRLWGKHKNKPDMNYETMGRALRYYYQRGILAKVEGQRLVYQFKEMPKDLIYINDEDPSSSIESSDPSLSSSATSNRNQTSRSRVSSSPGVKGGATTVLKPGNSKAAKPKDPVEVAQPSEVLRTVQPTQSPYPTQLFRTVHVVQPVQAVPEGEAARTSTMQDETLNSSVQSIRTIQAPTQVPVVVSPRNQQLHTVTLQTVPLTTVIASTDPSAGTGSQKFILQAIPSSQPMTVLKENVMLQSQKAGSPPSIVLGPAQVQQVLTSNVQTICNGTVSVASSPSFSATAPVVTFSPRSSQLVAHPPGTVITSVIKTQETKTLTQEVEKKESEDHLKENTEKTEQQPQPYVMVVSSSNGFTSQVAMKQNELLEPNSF
In short: as §1

EHF = target: T5, EHF (Homo sapiens, UniProt Q9NZC4 1-300)
T5 sequence: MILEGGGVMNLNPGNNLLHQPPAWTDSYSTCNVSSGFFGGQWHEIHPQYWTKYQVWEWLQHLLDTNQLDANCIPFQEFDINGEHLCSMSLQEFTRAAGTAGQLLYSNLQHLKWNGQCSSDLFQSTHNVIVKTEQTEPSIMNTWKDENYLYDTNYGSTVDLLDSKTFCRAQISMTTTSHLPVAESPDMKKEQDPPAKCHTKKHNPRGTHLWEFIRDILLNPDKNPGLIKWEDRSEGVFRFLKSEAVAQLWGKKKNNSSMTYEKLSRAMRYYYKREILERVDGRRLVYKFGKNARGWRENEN
In short: as §1

SPI1 = SPI1 (Homo sapiens, UniProt P17947 1-270)
In short: as §1

SPIB = SPIB (Homo sapiens, UniProt Q01892 1-262)
SPIB, sequence (Q01892 whole entry): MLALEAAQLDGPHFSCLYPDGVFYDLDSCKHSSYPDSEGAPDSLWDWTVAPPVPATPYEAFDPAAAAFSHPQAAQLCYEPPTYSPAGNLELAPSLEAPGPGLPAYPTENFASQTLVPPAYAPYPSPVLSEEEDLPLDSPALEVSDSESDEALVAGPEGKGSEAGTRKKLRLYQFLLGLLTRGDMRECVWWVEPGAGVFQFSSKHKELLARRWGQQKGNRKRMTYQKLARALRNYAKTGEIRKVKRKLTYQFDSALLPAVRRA
In short: as §1

ELK3 = target: T6, ELK3 (Homo sapiens, UniProt P41970 1-407)
T6 sequence: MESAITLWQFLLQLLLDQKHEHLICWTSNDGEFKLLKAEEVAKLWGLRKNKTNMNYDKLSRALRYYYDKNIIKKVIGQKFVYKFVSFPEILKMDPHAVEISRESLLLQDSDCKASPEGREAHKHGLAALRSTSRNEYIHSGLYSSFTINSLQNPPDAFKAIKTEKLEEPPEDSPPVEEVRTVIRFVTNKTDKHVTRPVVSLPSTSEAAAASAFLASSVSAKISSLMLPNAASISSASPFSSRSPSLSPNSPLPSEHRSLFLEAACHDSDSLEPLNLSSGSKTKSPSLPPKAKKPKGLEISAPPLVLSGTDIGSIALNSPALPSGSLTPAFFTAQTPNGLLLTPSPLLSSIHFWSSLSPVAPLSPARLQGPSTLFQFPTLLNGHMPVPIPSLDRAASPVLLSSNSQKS
In short: as §1

In the case of ACTAAT, the binding signal (FLI1) is reported as 1.33 fold enrichment (6-mer frequency, TF over GST control), the binding signal (ELK1) is reported as 1.27 fold enrichment (6-mer frequency, TF over GST control) and the binding signal (GABPA) is reported as 1.23 fold enrichment (6-mer frequency, TF over GST control). The binding signal (ERG) was 1.2 fold enrichment (6-mer frequency, TF over GST control), the binding signal (ELF1) was 1.33 fold enrichment (6-mer frequency, TF over GST control) and the binding signal (EHF) was 1.37 fold enrichment (6-mer frequency, TF over GST control). The binding signal (SPI1) was 1.28 fold enrichment (6-mer frequency, TF over GST control), the binding signal (SPIB) was 1.39 fold enrichment (6-mer frequency, TF over GST control) and the binding signal (ELK3) was 1.37 fold enrichment (6-mer frequency, TF over GST control).

For TTACCC, the binding signal (FLI1) was 1.3 fold enrichment (6-mer frequency, TF over GST control), the binding signal (ELK1) was 1.44 fold enrichment (6-mer frequency, TF over GST control) and the binding signal (GABPA) was 1.3 fold enrichment (6-mer frequency, TF over GST control). For the same sequence, the binding signal (ERG) was 1.34 fold enrichment (6-mer frequency, TF over GST control), the binding signal (ELF1) was 1.38 fold enrichment (6-mer frequency, TF over GST control) and the binding signal (EHF) was 1.43 fold enrichment (6-mer frequency, TF over GST control). The binding signal (SPI1) was 1.35 fold enrichment (6-mer frequency, TF over GST control), the binding signal (SPIB) was 1.45 fold enrichment (6-mer frequency, TF over GST control) and the binding signal (ELK3) was 1.39 fold enrichment (6-mer frequency, TF over GST control).

For ATCTAG, the binding signal (FLI1) was 1.12 fold enrichment (6-mer frequency, TF over GST control), the binding signal (ELK1) was 1.16 fold enrichment (6-mer frequency, TF over GST control) and the binding signal (GABPA) was 1.12 fold enrichment (6-mer frequency, TF over GST control). For the same sequence, the binding signal (ERG) was 1.1 fold enrichment (6-mer frequency, TF over GST control), the binding signal (ELF1) was 1.1 fold enrichment (6-mer frequency, TF over GST control) and the binding signal (EHF) was 1.14 fold enrichment (6-mer frequency, TF over GST control). For the same sequence, the binding signal (SPI1) was 1.14 fold enrichment (6-mer frequency, TF over GST control), the binding signal (SPIB) was 1.2 fold enrichment (6-mer frequency, TF over GST control) and the binding signal (ELK3) was 1.23 fold enrichment (6-mer frequency, TF over GST control).

ACGGAT was tested, and the binding signal (FLI1) was 1.27 fold enrichment (6-mer frequency, TF over GST control), the binding signal (ELK1) was 1.21 fold enrichment (6-mer frequency, TF over GST control) and the binding signal (GABPA) was 1.21 fold enrichment (6-mer frequency, TF over GST control). The binding signal (ERG) was 1.37 fold enrichment (6-mer frequency, TF over GST control), the binding signal (ELF1) was 1.22 fold enrichment (6-mer frequency, TF over GST control) and the binding signal (EHF) was 1.3 fold enrichment (6-mer frequency, TF over GST control). The binding signal (SPI1) was 1.2 fold enrichment (6-mer frequency, TF over GST control), the binding signal (SPIB) was 1.19 fold enrichment (6-mer frequency, TF over GST control) and the binding signal (ELK3) was 1.29 fold enrichment (6-mer frequency, TF over GST control).

In the case of GTTTAA, the binding signal (FLI1) is reported as 1.19 fold enrichment (6-mer frequency, TF over GST control), the binding signal (ELK1) is reported as 1.19 fold enrichment (6-mer frequency, TF over GST control) and the binding signal (GABPA) is reported as 1.13 fold enrichment (6-mer frequency, TF over GST control). The binding signal (ERG) was 1.13 fold enrichment (6-mer frequency, TF over GST control), the binding signal (ELF1) was 1.13 fold enrichment (6-mer frequency, TF over GST control) and the binding signal (EHF) was 1.17 fold enrichment (6-mer frequency, TF over GST control). The binding signal (SPI1) was 1.16 fold enrichment (6-mer frequency, TF over GST control), the binding signal (SPIB) was 1.27 fold enrichment (6-mer frequency, TF over GST control) and the binding signal (ELK3) was 1.26 fold enrichment (6-mer frequency, TF over GST control).

With CAATTT the binding signal (FLI1) was 1.26 fold enrichment (6-mer frequency, TF over GST control), the binding signal (ELK1) was 1.35 fold enrichment (6-mer frequency, TF over GST control) and the binding signal (GABPA) was 1.37 fold enrichment (6-mer frequency, TF over GST control). The binding signal (ERG) was 1.43 fold enrichment (6-mer frequency, TF over GST control), the binding signal (ELF1) was 1.29 fold enrichment (6-mer frequency, TF over GST control) and the binding signal (EHF) was 1.28 fold enrichment (6-mer frequency, TF over GST control). For the same sequence, the binding signal (SPI1) was 1.32 fold enrichment (6-mer frequency, TF over GST control), the binding signal (SPIB) was 1.43 fold enrichment (6-mer frequency, TF over GST control) and the binding signal (ELK3) was 1.12 fold enrichment (6-mer frequency, TF over GST control).

TCCGTA was tested, and the binding signal (FLI1) was 1.57 fold enrichment (6-mer frequency, TF over GST control), the binding signal (ELK1) was 1.63 fold enrichment (6-mer frequency, TF over GST control) and the binding signal (GABPA) was 1.59 fold enrichment (6-mer frequency, TF over GST control). The binding signal (ERG) was 1.52 fold enrichment (6-mer frequency, TF over GST control), the binding signal (ELF1) was 1.59 fold enrichment (6-mer frequency, TF over GST control) and the binding signal (EHF) was 1.6 fold enrichment (6-mer frequency, TF over GST control). For the same sequence, the binding signal (SPI1) was 1.69 fold enrichment (6-mer frequency, TF over GST control), the binding signal (SPIB) was 1.58 fold enrichment (6-mer frequency, TF over GST control) and the binding signal (ELK3) was 1.62 fold enrichment (6-mer frequency, TF over GST control).

ATTTCA was tested, and the binding signal (FLI1) was 1.23 fold enrichment (6-mer frequency, TF over GST control), the binding signal (ELK1) was 1.17 fold enrichment (6-mer frequency, TF over GST control) and the binding signal (GABPA) was 1.23 fold enrichment (6-mer frequency, TF over GST control). For the same sequence, the binding signal (ERG) was 1.25 fold enrichment (6-mer frequency, TF over GST control), the binding signal (ELF1) was 1.21 fold enrichment (6-mer frequency, TF over GST control) and the binding signal (EHF) was 1.24 fold enrichment (6-mer frequency, TF over GST control). For the same sequence, the binding signal (SPI1) was 1.23 fold enrichment (6-mer frequency, TF over GST control), the binding signal (SPIB) was 1.26 fold enrichment (6-mer frequency, TF over GST control) and the binding signal (ELK3) was 1.23 fold enrichment (6-mer frequency, TF over GST control).
